These molecules were tested on DRIVER-selected RNA biosensor (aptazyme) pool (assay: maximum fold change of ribozyme cleavage across biosensor pool versus no-compound control; higher = stronger biosensor response (ligand inhibits cleavage)). Conditions: 10 µM.
Protocol: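 CleaveSeq: a pool of resynthesized hammerhead-ribozyme RNA biosensors (sTRSV scaffold with randomized loops, 1,730 sequences) was T7-transcribed at 37 °C for 15-30 min with a single compound at 10 µM. Cleaved and uncleaved products were counted by NGS, and fold change of cleavage was computed against the DMSO-only condition. The value is the maximum fold change of cleavage over all biosensors in the pool. About 255 compounds were tested individually.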

Row | SMILES | maximum fold change
1 | OCCCN/C=C/1C(=O)CC(CC1=O)c1ccc(cc1)OC (stereo not given) | 1.74
2 | C=Cc1ccc(Cn2c(C)c(CNCc3ccc(CC)cc3)c(C(=O)O)c2C)cc1 | 3.37
3 | Cc1ccc(CNc2nc3ccc(C)cc3n3cnnc23)cc1 | 2.77
4 | Cc1ccc(S(=O)(=O)NCC2CCC(C(=O)NCC(C)c3ccccc3)CC2)cc1 (stereo not given) | 4.21
5 | CN1C(=O)c2ccccc2C(C(=O)O)C1c1c[nH]c2ccccc12 (stereo not given) | 2.39
6 | CCCOc1ccc(C2c3c(oc4ccccc4c3=O)C(=O)N2c2nccs2)cc1 (stereo not given) | 8.73
7 | CCOC(=O)c1c(C)c(C(=O)N(CC)C2CCCCC2)c(C)n1C | 2.31
8 | CCOC(=O)C1=C(C)NC2=C(C(=O)c3ccccc32)C1c1ccc(C(F)(F)F)cc1 (stereo not given) | 2.29
9 | Cc1ccc(-c2noc(CCC(=O)Nc3cc(C)ccn3)n2)cc1 | 2.17
10 | COc1ccc(CCNC(=O)c2nnc(Cc3ccc(Cl)cc3Cl)o2)cc1OC | 2.09
11 | CCOc1cc2c(cc1OCC)C1C(C(=O)N(CC)Cc3ccccc3)c3ccccc3C(=O)N1CC2 (stereo not given) | 3.54
12 | Cc1ccccc1-c1nc(CS(=O)(=O)CC(=O)NC2CCCCC2C)c(C)o1 (stereo not given) | 2.07
13 | CC(C)CC(NC(=O)/C(=C/c1ccco1)NC(=O)c1ccc(Br)o1)C(=O)O (stereo not given) | 1.98
14 | c1cc(-c2nc3cc(Oc4ccc5[nH]c(-c6ccncc6)nc5c4)ccc3[nH]2)ccn1 | 14.3
15 | O=C(NCC(=O)N1CCOCC1)c1ccccc1 | 1.78
16 | C=Cc1ccc(Cn2c(C(=O)O)c(CNCc3ccco3)c3ccc(C)cc32)cc1 | 2.45
17 | CCCCOc1ccc(CNC2=NS(=O)(=O)C(c3ccc(C(C)C)cc3)=C2C)cc1 | 3.52
18 | COc1ccc2c(c1)c(C(=O)O)c(C)n2CCc1ccc(OC)c(OC)c1 | 2.38
19 | CCOc1cc(CNc2ncc(-c3ccc(Br)cc3)n2C)ccc1O | 2.06
20 | Cn1c(=O)[nH]c(=O)c2c1nc(NCCCn1ccnc1)n2CCCc1ccccc1 | 1.96

Row | SMILES | maximum fold change
21 | CCOC(=O)N1CCN(C(=O)C2=C(C)C(=O)OC23CCCCC3)CC1 | 4.06
22 | CCOC(=O)c1c(C)c(-c2ccccc2)n(CC(=O)NCCN(C)C)c1C | 2.04
23 | CN(CCCNC(=O)c1ccc(CS(=O)(=O)Cc2cccc(Cl)c2)o1)C1CCCCC1 | 1.94
24 | Cc1cc(C)c2c(-n3cccc3)c(C(=O)NCc3ccc4c(c3)OCO4)sc2n1 | 5.23
25 | COc1cccc(C(=O)/C=C2/Nc3ncc(Br)cc3NC2=O)c1 | 5.23
26 | CCOC(=O)c1cc(-c2ccc(C)cc2)n(CC(=O)NC(C)CC)c1C (stereo not given) | 2.38
27 | CCc1ccc2oc(C(=O)N(Cc3ccccc3F)C3CCS(=O)(=O)C3)c(C)c2c1 (stereo not given) | 4.9
28 | COCCNC(=O)C1c2ccccc2C(=O)N(CCOC)C1c1c[nH]c2ccccc12 (stereo not given) | 2.7
29 | COc1ccc(-c2cc3c(=O)n(CC(=O)NCc4ccccn4)ncn3n2)cc1 | 3.51
30 | CCOC(=O)c1cnc(SC)nc1NC(=O)CSCc1csc2c1CCCC2 | 3.61
31 | CCOC(=O)N1CCN(c2cnn(-c3nc4ccccc4s3)c(=O)c2Cl)CC1 | 3.21
32 | COc1ccc(CN2CCN(Cc3csc(C)c3C)CC2)c(OC)c1OC | 2.47
33 | CCCCC(C(=O)N1CCCCC1)N1C(=O)c2ccccc2C1=O (stereo not given) | 1.93
34 | COc1ccc(OC)c(/C=C2/N=C(c3ccc(OC)c(Br)c3)OC2=O)c1 | 2.65
35 | O=c1cc(-c2ccccc2)[nH]c2nc(C(F)(F)F)nn12 | 3.78
36 | CCN1CCN(CCCNC(=O)c2ccc3c(c2)NC(=O)/C(=C/C(=O)c2ccc(OC)cc2)N3)CC1 | 8.68
37 | c1cncc(-c2nc3cc(Oc4ccc5[nH]c(-c6cccnc6)nc5c4)ccc3[nH]2)c1 | 12.5
38 | CCOc1ccc(/C=C2\SC(N3CC(C)OC(C)C3)=NC2=O)cc1 (stereo not given) | 2.08
39 | O=C1C2CC=C(Cl)CC2C(=O)N1CCO (stereo not given) | 3.4
40 | Cc1nc(N2C(=O)c3oc4ccccc4c(=O)c3C2c2ccc(Cl)cc2)sc1C (stereo not given) | 2.07

From the supplement of paper PMC9477273
